PglD inh = PglD (C. jejuni) enzyme inhibition; purified PglD enzyme, DTNB colorimetric CoA detection; inhibition, % at 12.5 µM; hit rate 0.098% among 360,000; in the data active = inhibition above about 16%, passing the limit was not always enough; inconclusive = no clear call, values can overlap the other calls
SIRT5 block = blocks human SIRT5 desuccinylation of peptide. Q9NXA8. Purified SirT5, succinyl-peptide AMC, trypsin-coupled fluorescence. inhibition, % at 15 µM. hit rate 1.1% among 330,000; in the data active = inhibition above about 15%; inconclusive = no clear call, values can overlap the other calls
PvdQ inh = P. aeruginosa PvdQ acylase inhibition | inhibition, % at 10 µM | purified PvdQ acylase, fluorescence plate reader | hit rate 0.063% among 340,000; in the data active = inhibition above about 30%, passing the limit was not always enough; inconclusive = no clear call, values can overlap the other calls
dFosB act-1 = mouse delta FosB homodimer activation; P13346; purified delta FosB, TAMRA-CDK5 oligo fluorescence polarization; percent of positive-control signal above neutral wells; activation, % at 25 µM; hit rate 0.99% among 340,000;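 active = mean activation above about 17%, with every replicate also reaching it, limit read from the data, passing the limit was not always enough; inconclusive = only one of the two conditions met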
CDK5 p35 inh = inhibitors of human CDK5/p35 kinase. Q00535+Q15078. Recombinant CDK5/p35, ADP-Glo luminescence, 60 min. inhibition, % at 10 µM. hit rate 0.01% among 330,000. AID 488839;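 active = highest replicate inhibition of at least 50% and at least 75% of replicates reaching 50%; inconclusive = only one of the two criteria met; inactive = both criteria failed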
Target sequence (Q00535 whole entry, looked up): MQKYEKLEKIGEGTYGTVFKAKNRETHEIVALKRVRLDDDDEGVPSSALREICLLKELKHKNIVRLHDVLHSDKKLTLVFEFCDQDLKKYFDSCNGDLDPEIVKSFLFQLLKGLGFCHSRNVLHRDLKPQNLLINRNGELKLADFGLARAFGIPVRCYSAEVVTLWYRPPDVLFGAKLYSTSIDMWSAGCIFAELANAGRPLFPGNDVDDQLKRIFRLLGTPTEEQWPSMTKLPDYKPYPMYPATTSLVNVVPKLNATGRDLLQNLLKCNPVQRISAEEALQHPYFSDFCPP
Target sequence (Q15078 whole entry, looked up): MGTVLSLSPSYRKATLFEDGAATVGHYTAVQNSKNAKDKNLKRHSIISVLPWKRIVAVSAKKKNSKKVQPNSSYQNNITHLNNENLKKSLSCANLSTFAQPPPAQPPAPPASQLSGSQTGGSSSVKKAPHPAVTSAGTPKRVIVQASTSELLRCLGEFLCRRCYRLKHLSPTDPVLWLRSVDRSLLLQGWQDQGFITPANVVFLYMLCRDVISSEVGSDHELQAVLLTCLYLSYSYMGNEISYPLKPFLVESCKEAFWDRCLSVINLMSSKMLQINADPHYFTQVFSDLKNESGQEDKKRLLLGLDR
FGF22 binding = FGF22 (human) thermal shift binding; Q9HCT0; hit rate 1.5% among 340,000; activity (Tm shift, normalised), % at 9.99 µM; AID 651658; recombinant FGF22 thermal shift, SYPRO orange fluorescence; percent of sucrose octasulfate shift, DMSO zero;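 active = mean Tm shift, scaled 0 neutral to 100 positive control, at about 1.3% or above, every replicate too, limit read from the data; inconclusive = no clear call, values can overlap the other calls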
Target sequence (Q9HCT0 whole entry, looked up): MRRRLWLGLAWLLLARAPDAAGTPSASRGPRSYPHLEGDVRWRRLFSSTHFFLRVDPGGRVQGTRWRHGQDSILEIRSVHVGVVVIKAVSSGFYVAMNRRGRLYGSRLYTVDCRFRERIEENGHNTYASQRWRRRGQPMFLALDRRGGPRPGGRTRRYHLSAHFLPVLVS
dFosB act-2 = activators of mouse delta FosB homodimer DNA binding. shares compounds with dFosB act-1. purified delta FosB, TAMRA-CDK5 oligo fluorescence polarization; normalised: neutral wells 0, positive control 100. activation, % at 24.9 µM. 2,400 tested, under 10 active;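 active = highest replicate activation at or above 34% and every replicate reaching that threshold; inconclusive = meets only one of the two criteria; inactive = meets neither criterion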;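 note: higher polarization means more probe DNA bound by delta FosB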
Large screens that a line does not name were inactive (follow-up assays come after a bar, where shown). This is a sample that favours compounds with a hit; in the whole collection about 2.8% have one here.

CNC(=O)c1ccc(-c2ccc(Cl)c(Cl)c2)s1	dFosB act-1 21 (no result: PglD inh, SIRT5 block, FGF22 binding) | dFosB act-2 inactive
Cc1ccc(C(=O)COC(=O)c2ccc3c(c2)C(=O)N(c2cccc4ncccc24)C3=O)cc1	SIRT5 block 18.4, dFosB act-1 49.4 (no result: PglD inh) | dFosB act-2 inactive
NNC(=O)c1ccc2[nH]c3c(c2c1)CCCC3	none (no result: PglD inh)
CCN1CCN(c2cc(N3CCc4ccccc4C3)c(F)cc2[N+](=O)[O-])CC1	dFosB act-1 19 (no result: PglD inh, SIRT5 block, FGF22 binding) | dFosB act-2 inactive
Cc1cc2ccccc2c(=O)n1CC(=O)Nc1ccc2c(c1)OCCO2	dFosB act-1 19 (no result: SIRT5 block, FGF22 binding) | dFosB act-2 inactive
COc1ccc(C(=O)N/N=C/c2cn[nH]c2-c2ccc(OC)cc2OC)cc1	dFosB act-1 17.2 | dFosB act-2 inactive
C[C@H](CO)N1C[C@H](C)[C@H](CN(C)C)Oc2ncc(C3=CCCC3)cc2C1=O	none (no result: PvdQ inh, dFosB act-1, CDK5 p35 inh)
CCOC(=O)N1CCN(CCC(=O)Nc2ccc(OC)cc2OC)CC1	none
Cc1noc(C)c1NC(=O)N(C)C[C@H]1Oc2ccc(NC(=O)CCC(F)(F)F)cc2CC(=O)N([C@@H](C)CO)C[C@H]1C	none (no result: PvdQ inh, dFosB act-1, CDK5 p35 inh)
CCC(=O)Nc1ccc2c(c1)OC[C@@H](C)N(C(=O)Cc1cccnc1)C[C@H](C)[C@H](OC)CN(C)C2=O	none (no result: PvdQ inh, dFosB act-1, CDK5 p35 inh)
Cc1ccc(-c2ccc([C@@H]3[C@@H](CO)N4C(=O)CN(S(=O)(=O)c5cccc(F)c5)C[C@H]34)cc2)cc1	none (no result: PglD inh, PvdQ inh, dFosB act-1, CDK5 p35 inh, FGF22 binding)
CC(=O)Nc1ccc2c(c1)C(=O)N(C)[C@@H]1CC[C@H](CC(=O)NC3CCCCC3)O[C@H]1CO2	none (no result: SIRT5 block, PvdQ inh, dFosB act-1, CDK5 p35 inh)
COc1ccccc1CC(=O)Nc1ccc([N+](=O)[O-])cc1O	dFosB act-1 24 (no result: PglD inh) | dFosB act-2 inactive
CCCCCCc1cc2cc(S(=O)(=O)c3ccc(Cl)cc3)c(=O)oc2cc1O	none (no result: SIRT5 block)
COc1cc(/C=C(\C#N)c2nc3ccccc3[nH]2)ccc1OC(=O)c1ccco1	dFosB act-1 27 (no result: PglD inh) | dFosB act-2 inactive
Cc1nccn1-c1ccc(C(F)(F)F)cc1NC=O	none (no result: SIRT5 block, FGF22 binding)
COc1ccccc1N1CCN(C2=Nc3cccc4cccc2c34)CC1	dFosB act-1 26 | dFosB act-2 inactive
Clc1cc(Cl)cc(Nc2ncnc(-n3cccc3)n2)c1	dFosB act-1 30 (no result: FGF22 binding) | dFosB act-2 inactive
O=C(C[C@H]1CC[C@@H]2[C@H](COC[C@H](O)CN2C(=O)Nc2ccccc2)O1)NCCc1ccncc1	none (no result: PvdQ inh, dFosB act-1, CDK5 p35 inh)
CC(C)C[C@@H]1COc2cc(N3CCCC3)ccc2S(=O)(=O)N1	none (no result: PglD inh, PvdQ inh, dFosB act-1, CDK5 p35 inh)
Cc1ccc(NC(=O)C2CC(=O)Nc3nc4ccccc4n32)c(C)c1 (configuration not stated)	dFosB act-1 47 | dFosB act-2 inactive
COc1ccc(NC(=O)Cn2nnc(C(=O)NCCc3ccccc3)c2N)cc1	dFosB act-1 29 (no result: PglD inh) | dFosB act-2 inactive
CCN(CC)CCCNC(=O)c1ccc2c3n(nc2c1)-c1ccc(Cl)cc1CO3	dFosB act-1 33.6 (no result: SIRT5 block) | dFosB act-2 inactive
O=C(COC(=O)CNS(=O)(=O)/C=C/c1ccccc1)Nc1cccc2ccccc12	dFosB act-1 26.8 (no result: PglD inh, SIRT5 block, FGF22 binding) | dFosB act-2 inactive
COC(=O)CNC(=O)COC(=O)/C=C/c1cccs1	none
CCCCCCCCN1C(=O)[C@H](CC(=O)NCC2CCCCC2)C[C@@]2(C(=O)OCC)CCCC=C12	none (no result: PglD inh, PvdQ inh, dFosB act-1, CDK5 p35 inh)
CCOc1ccc(C(=O)NCc2ccncc2)cc1	none (no result: SIRT5 block, FGF22 binding)
CC(C)NC(=O)N1[C@@H](CO)[C@@H]2c3ccccc3N(C(=O)Nc3ccc(F)cc3)C[C@@H]21	none (no result: PvdQ inh, dFosB act-1, CDK5 p35 inh)
O=C(Nc1ccccc1)c1nc[nH]c1C(=O)NCCNC(=O)c1[nH]cnc1C(=O)Nc1ccccc1	dFosB act-1 37 (no result: SIRT5 block) | dFosB act-2 inactive
COc1ccc(C(=O)Nc2nnc(S(=O)(=O)N(C)Cc3ccc(F)cc3)s2)cc1OC	dFosB act-1 23.2 | dFosB act-2 inactive
CC(=O)Nc1cccc(NC(=O)Nc2cccc(Cl)c2C)c1	dFosB act-1 22.1 (no result: PglD inh) | dFosB act-2 inactive
Cn1ncc2c(Nc3cccc(Cl)c3)nc(Nc3cccc(Cl)c3)nc21	dFosB act-1 31.4 | dFosB act-2 inactive
O=C(CSc1nnc(-c2ccncc2)n1Cc1ccco1)Nc1nc(-c2ccccc2)cs1	dFosB act-1 33 (no result: SIRT5 block, FGF22 binding) | dFosB act-2 inactive
COc1ccc(NC(=O)N(C)C[C@H]2OCCCC[C@H](C)Oc3ccc(NC(=O)CCCN(C)C)cc3C(=O)N([C@@H](C)CO)C[C@H]2C)cc1	none (no result: PvdQ inh, dFosB act-1, CDK5 p35 inh)
CN1C[C@H]2[C@@H](c3ccccc31)[C@H](CO)N2C(=O)C1CCCC1	none (no result: PvdQ inh, dFosB act-1, CDK5 p35 inh)
CC(=O)Nc1sc(C)c(C)c1C(=O)OCC(=O)NCc1ccc(Cl)cc1	dFosB act-1 89.6 | dFosB act-2 inactive
O=C(C[C@H]1CC[C@H]2[C@@H](COC[C@@H](O)CN2C(=O)Nc2ccc(C(F)(F)F)cc2)O1)NCC1CCCCC1	none (no result: PvdQ inh, dFosB act-1, CDK5 p35 inh)
O=C(NCC(c1ccco1)N1CCCC1)c1ccc(Cl)c(S(=O)(=O)N2CCc3ccccc32)c1 (configuration not stated)	dFosB act-1 22.5 | dFosB act-2 inactive
Cc1nn(Cc2ccccc2)c(Cl)c1/C=C/C(=O)OC(C(=O)NC(N)=O)C(C)C (configuration not stated)	dFosB act-1 50.2 (no result: SIRT5 block) | dFosB act-2 inactive
O=C(Nc1ccc(-c2nc3ccccc3[nH]2)cc1)c1cccc(N2C(=O)CCC2=O)c1	dFosB act-1 35.7 (no result: PglD inh, SIRT5 block, FGF22 binding) | dFosB act-2 inactive
C[C@H](CO)N1C[C@H](C)[C@@H](CN(C)C(=O)c2cnccn2)Oc2cc(C3=CCCC3)ccc2S1(=O)=O	none (no result: PvdQ inh, dFosB act-1, CDK5 p35 inh)
C[C@@H]1CN([C@@H](C)CO)C(=O)c2cccc(NC(=O)Nc3ccc(F)cc3)c2O[C@@H]1CN(C)Cc1ccccc1	none (no result: PvdQ inh, dFosB act-1, CDK5 p35 inh)
COc1cc(C(=O)N2CCN(c3ccccc3OC)CC2)c([N+](=O)[O-])cc1OC	none
c1ccc(-c2ccccc2OCCN2CCCC2)cc1	none
Cc1ccc(-c2nc(SCC(=O)c3c(N)n(C)c(=O)n(C)c3=O)n[nH]2)cc1	dFosB act-1 32 (no result: PglD inh, SIRT5 block) | dFosB act-2 inactive
CCOC(=O)c1c(C)nc2sc(C(=O)Nc3ccc(C(C)=O)cc3)c(N)c2c1-c1ccc(OC)cc1	dFosB act-1 19 (no result: PglD inh, SIRT5 block, FGF22 binding) | dFosB act-2 inactive
Cc1noc(C)c1NC(=O)N(C)C[C@H]1OCCCC[C@H](C)Oc2ccc(NS(=O)(=O)c3cn(C)cn3)cc2C(=O)N([C@@H](C)CO)C[C@H]1C	none (no result: SIRT5 block, PvdQ inh, dFosB act-1, CDK5 p35 inh)
N/C(=N\OC(=O)/C=C/c1ccccc1Cl)c1cccnc1	none (no result: PvdQ inh, dFosB act-1, CDK5 p35 inh)
O=C(CSc1nnc(NC(=O)C2CC2)s1)Nc1ccc(F)cc1	none (no result: SIRT5 block, FGF22 binding)
Cc1ccc(-n2nnc3c(=O)n(CC(=O)NCc4ccccc4)cnc32)cc1	dFosB act-1 27 | dFosB act-2 inactive
Cc1ccc(S(=O)(=O)N[C@H]2CC[C@H](CCn3cc(C4(O)CCCC4)nn3)O[C@@H]2CO)cc1	none (no result: PvdQ inh, dFosB act-1, CDK5 p35 inh)
O=C(Cc1cccc2ccccc12)NNC(=O)Nc1cccc(Cl)c1	dFosB act-1 31 (no result: SIRT5 block, FGF22 binding) | dFosB act-2 inactive
CCOc1ccc(NC(=O)CSc2nc3ccsc3c(=O)n2CCCCC(=O)O)cc1	none (no result: SIRT5 block, PvdQ inh, dFosB act-1, CDK5 p35 inh)

Assay outcomes (PubChem BioAssay)
